According to PubChem BioAssay (Tox21):
Where “and” joins values, the source holds several entries; their conditions need not be identical. Identical values can stand only once. Records with an inconclusive call do not appear. Calls of active or inactive are those of the source. The call rests on the fitted dose curve; in most records, active means well fitted inhibition curve with a large enough effect in the repeat runs; inconclusive means weak or mixed curves; inactive means no such curve, though single readings can be large or run the other way.

The molecules below were run against Cytochrome P450 3A4 (Homo sapiens) (UniProt P08684) (assay: Cytochrome P450 Family 3 Subfamily A Member 4 (CYP3A4) small molecule antagonists: luciferase reporter qHTS assay (AID 1671201; further: nearly all actives have a fitted effect of over 50% in size)). Settings: P450-Glo CYP3A4 enzyme, luciferin luminescence, 1 h; series mostly up to 115 µM; activity change, negative = inhibition: at the top concentration.
Summary of the method: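 Enzyme and proluciferin substrate are mixed with test chemicals for 10 min, then NADPH regeneration system drives turnover for 1 h at room temperature. A detection reagent halts the reaction; luminescence after 20 min gives relative activity.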
On the % scale 0 is the no-effect control and ±100 the full control effect; potency means the concentration at half of the fitted maximal effect.

Sequence of Cytochrome P450 3A4 (Homo sapiens) (P08684 whole entry, looked up): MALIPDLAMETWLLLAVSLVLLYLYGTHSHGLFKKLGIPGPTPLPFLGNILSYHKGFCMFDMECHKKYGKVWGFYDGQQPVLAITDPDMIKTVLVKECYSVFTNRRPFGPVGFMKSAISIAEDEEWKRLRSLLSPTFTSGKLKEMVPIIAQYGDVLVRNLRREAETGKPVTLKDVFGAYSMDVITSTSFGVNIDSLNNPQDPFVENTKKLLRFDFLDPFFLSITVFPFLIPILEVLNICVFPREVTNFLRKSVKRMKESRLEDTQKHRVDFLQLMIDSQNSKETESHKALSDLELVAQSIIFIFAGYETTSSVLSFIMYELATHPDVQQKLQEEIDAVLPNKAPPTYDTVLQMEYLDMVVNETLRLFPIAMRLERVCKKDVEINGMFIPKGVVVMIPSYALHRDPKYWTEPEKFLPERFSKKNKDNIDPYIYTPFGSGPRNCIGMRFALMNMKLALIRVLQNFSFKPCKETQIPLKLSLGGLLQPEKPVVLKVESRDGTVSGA

SMILES | Potency | activity change, negative = inhibition
CCN1/C(=C/C=C/c2sc3ccccc3[n+]2CC)Sc2ccccc21 | 6.01 µM (active) | –
O=C1CCCCCN1SSN1CCCCCC1=O | – | -26.2% (inactive)
CC1=C(/C=C/C(C)=C/C=C/C(C)=C/C=O)C(C)(C)CCC1 | 28.1 µM (active) | –
CCc1cc(Cc2cc(CC)c(N)c(CC)c2)cc(CC)c1N | 0.633 µM (active) | –
O=C(O)c1cc(O)c2c(c1)C(=O)c1cccc(O)c1C2=O | – | -2.84% (inactive)
O=[N+]([O-])c1cc(Cl)c(Cl)c(Cl)c1Cl | – | -1.84% (inactive)
CCCCCCCCCCCCCCCCCC[N+](C)(C)C | 71.2 µM (active) | –
C=CC(=O)OCC(CO)(COC(=O)C=C)COC(=O)C=C | 1.01 µM (active) and 1.12 µM (active) | –
CO[Si](CCCNc1ccccc1)(OC)OC | 25.2 µM (active) | –
CCCCN(CCCC)C(=O)N(CCCC)CCCC | 5.03 µM (active) | –
CCc1oc2ccccc2c1C(=O)c1cc(Br)c(O)c(Br)c1 | – | 43.8% [at 52.9 µM] (inactive)
O=C(Nc1cccc(Cl)c1)OCC#CCCl | 7.1 µM (active) | –
O=C(OC[C@H]1O[C@@H](OC(=O)c2cc(O)c(O)c(OC(=O)c3cc(O)c(O)c(O)c3)c2)[C@H](OC(=O)c2cc(O)c(O)c(OC(=O)c3cc(O)c(O)c(O)c3)c2)[C@@H](OC(=O)c2cc(O)c(O)c(OC(=O)c3cc(O)c(O)c(O)c3)c2)[C@@H]1OC(=O)c1cc(O)c(O)c(OC(=O)c2cc(O)c(O)c(O)c2)c1)c1cc(O)c(O)c(OC(=O)c2cc(O)c(O)c(O)c2)c1 | – | -11% [at 23.6 µM] (inactive)
CCN(CCC#N)c1ccc(N=Nc2c(Cl)cc([N+](=O)[O-])cc2Cl)cc1 | – | -19.8% (inactive)
CCOC(=O)O[C@H](C)OC(=O)c1ccc2c(c1)cc(C(=O)NC1CCN(C(C)C)CC1)n2Cc1cc(-c2ccc(Cl)s2)on1 | 5.91 µM (active) | –
Cc1nc(-c2ccc3c(c2)CCN(CCC2CCC(NC(=O)/C=C/c4ccc(F)cc4)CC2)CC3)no1 (centres undefined) | – | 47.3% [at 52.9 µM] (inactive)
O=C(O)c1c(Cl)cccc1Cl | – | -0.886% (inactive)
CCCCCCCCCCCCCCCC(=O)OC[C@H](O)[C@H]1OC(=O)C(O)=C1O | – | -4.73% (inactive)
CCC(C)(C)C1CCCCC1OC(C)=O (centres undefined) | – | 6.88% (inactive)
CCCCCCCCNC(C)C(O)c1ccc(SC(C)C)cc1 (centres undefined) | – | -2.05% [at 52.9 µM] (inactive)
CCCCCCCC(=O)[O-].CCCCCCCC(=O)[O-].[Zn+2] | – | 20.3% [at 52.9 µM] (inactive)
CC(C)(C)C(=O)OCOC(=O)C1N2C(=O)CC2S(=O)(=O)C1(C)C (centres undefined) | – | -0.0814% [at 52.9 µM] (inactive)
Clc1ccc2cc3ccccc3cc2c1 | – | -6.64% (inactive)
